Test results: PubChem BioAssay (NCI)
About 79,000 compounds went through this panel and 15% of them were active in at least one assay; those are over-represented in the sample as a whole. Activity calls are given as the source filed them. Cut-off read from the data, not from the text of the source: active = growth inhibition above about 70%; inactive = the rest.

Experiments:
[1] = NCI Yeast Anticancer Drug Screen. Data for the rad50 strain (AID 155);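 note: 0% = growth of vehicle-only cultures of the same strain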; settings: S. cerevisiae rad50 strain growth inhibition; at 50.0 µM; active compounds read high
Procedure, shortened: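 Vehicle-treated cultures provide the reference for the growth inhibition reported for compound-exposed, repair-deficient yeast.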

[2] = NCI Yeast Anticancer Drug Screen. Data for the mec2-1 strain (AID 157); settings: S. cerevisiae mec2-1 strain, at 50.0 µM, active compounds read high
Procedure, shortened: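 Test agents were screened against the mec2-1 yeast strain, with defined DNA repair or cell cycle alteration. Growth was scored as inhibition against vehicle-only controls.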

[3] = NCI Yeast Anticancer Drug Screen. Data for the cln2 rad14 strain (AID 165);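 note: 0% = growth equal to vehicle treated cultures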; settings: S. cerevisiae cln2 rad14 strain, at 50.0 µM, active compounds read high
Procedure, shortened: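 Growth of compound-exposed yeast (cln2 rad14 genotype) measured and expressed as inhibition relative to vehicle.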

[4] = NCI Yeast Anticancer Drug Screen. Data for the bub3 strain (AID 167); settings: S. cerevisiae bub3 mutant strain, at 50.0 µM, active compounds read high
Procedure, shortened: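 Mutant yeast screening strain plus compound; vehicle-treated cultures serve as the 0% inhibition reference.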

[5] = NCI Yeast Anticancer Drug Screen. Data for the mlh1 rad18 strain (AID 175); settings: S. cerevisiae mlh1 rad18 strain growth inhibition; at 50.0 µM; active compounds read high
Procedure, shortened: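 In this whole-cell yeast screen, a strain with altered DNA damage repair is challenged with compound, and its growth is measured against matched vehicle-treated controls.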

Measured: growth inhibition

CCCCCCCCCC/C=C/C=O
inactive: [1] 57.6% | [2] 43.5% | [3] 18.7% | [4] 43.6% | [5] 8.9%

O=C1CSC(c2cccc(C(F)(F)F)c2)N1c1nncs1 (stereo not given)
inactive: [1] 10.5% | [2] 2.15% | [3] 7.95% | [4] 16.6% | [5] 15.1%

CC1=C(C(=O)Nc2ccccc2C)C(c2ccc(C3C(C(=O)Nc4ccccc4C)=CNC=C3C(=O)Nc3ccccc3C)cc2)C(C(=O)Nc2ccccc2C)=C(C)N1
inactive: [1] 29.3% | [2] 44.8% | [3] 21% | [4] 50.4% | [5] 46%

N#CCc1ccccc1C(C#N)C(=O)CCC(=O)C(C#N)c1ccccc1CC#N (stereo not given)
inactive: [1] 45.6% | [2] 26.1% | [3] -28.4% | [4] 6.75% | [5] 44.7%

COCn1cnc2c(=O)n(-c3ccc(OC)cc3)c(=S)n(-c3ccc(OC)cc3)c21
inactive: [1] 21.1% | [2] -13.7% | [3] -2.65% | [4] -21.4% | [5] -53.1%

COc1ccc(/C=N/Nc2nc(C)c(C)s2)cc1
inactive: [1] 30.9% | [2] 18.4% | [3] 11.4% | [4] 7.35% | [5] 55.8%

COc1ccc(CCNC(=S)NCCc2ccc(OC)c(OC)c2)cc1OC
inactive: [1] -17.1% | [2] -17.1% | [3] 20.2% | [4] 34.5% | [5] -1.4%

CC(=O)C1=CCC(C(C)C)C1 (stereo not given)
inactive: [1] 4.2% | [2] -0.9% | [3] -1.3% | [4] 17.1% | [5] 2%

Clc1ccccc1C1N2CCCCC2[C@@H]2c3[nH]c4ccccc4c3CCN12 (stereo not given in full)
inactive: [1] -14.8% | [2] -1.35% | [3] 9.25% | [4] 12.6% | [5] 2.4%

CCN1C(=O)CC(SCCSC2CC(=O)N(CC)C2=O)C1=O (stereo not given)
inactive: [1] 16.7% | [2] -7.7% | [3] -6.55% | [4] 13.7% | [5] -2.45%

CC(=O)OCN(C)N=Nc1ccc([N+](=O)[O-])cc1
inactive: [1] 28% | [2] 10.5% | [3] 6.15% | [4] 10.6% | [5] 22.6%

Cc1ccc2[nH]c(=O)cc(C)c2c1
inactive: [1] 15.2% | [2] -0.45% | [3] 20.2% | [4] 8.15% | [5] 30.8%

C1=NCCN=Cc2ccccc2O/N=N/Oc2ccccc21
inactive: [1] -14.9% | [2] -1.95% | [3] -44.4% | [4] 15.4% | [5] -4.7%

CCOC(=O)NC(=S)Nc1ccn(C)c1
inactive: [1] 10.4% | [2] 36.8% | [3] 39.9% | [4] 1.65% | [5] 46.6%

c1c2c(cc3c1OCN(C1CC1)C3)OCN(C1CC1)C2
inactive: [1] 0.7% | [2] 5.6% | [3] -19.2% | [4] -13.8% | [5] -3.35%

CN1C(=O)CC(NC(=O)CNC(=O)c2ccccc2)C1=O (stereo not given)
inactive: [1] 19.5% | [2] 16% | [3] 21.1% | [4] 2.7% | [5] 29.4%

CCCCC#CCC#Cc1ccccc1
inactive: [1] -4.3% | [2] 5.25% | [3] 23.2% | [4] -10.9% | [5] 10.1%

Oc1ccc(Cl)c(O)c1
inactive: [1] 30.1% | [2] -0.55% | [3] 0.9% | [4] -6% | [5] 21.7%

CCOC(=O)c1oc2c(OC)ccc3c2c1CCC3
inactive: [1] 7.7% | [2] 4% | [3] -9.4% | [4] -6.25% | [5] 30.8%

CC(O)C12OC1CC1C3CC4OC45CC(O)CCC5(C)C3CCC12C (stereo not given)
inactive: [1] 36.5% | [2] 20.6% | [3] 31.1% | [4] 36.9% | [5] 9.1%

Clc1ccc(-c2nnc(-c3ccc(Cl)c(Cl)c3)o2)cc1Cl
inactive: [1] 0.25% | [2] 9.95% | [3] -30.5% | [4] -10.9% | [5] 22.9%

COc1cc2cc3c4cc(OC)c(OC)cc4cc[n+]3c(CCC(=O)O)c2cc1OC (tested in a mixture with another compound)
inactive: [1] 10.4% | [2] -2.75% | [3] -4% | [4] 9.35% | [5] -0.1%

Cc1ccc(NC(=O)C2C(=O)N(c3ccc(C)c(C)c3)C(=O)C2N=N)cc1C (stereo not given)
inactive: [1] 7.9% | [2] 34.8% | [3] -41.8% | [4] 0.35% | [5] 44.9%

CCCCN1C(=O)C(CC(=O)OCC)SC1=S (stereo not given)
inactive: [1] -8.35% | [2] -28.7% | [3] -7.8% | [4] -18.2% | [5] -14.3%

O=C(O)Cc1c(-c2ccccc2)nc(=S)[nH]c1-c1[nH]c(=S)nc(-c2ccccc2)c1CC(=O)O
inactive: [1] -15.6% | [2] 10.1% | [3] -12.3% | [4] 2.15% | [5] 2.25%

Cc1cc2nc(Cl)n(C3OC(CO)C(O)C3O)c2cc1C (stereo not given)
inactive: [1] 16.6% | [2] -7.15% | [3] 4.8% | [4] -1% | [5] 12.8%
